In PubChem BioAssay:

What follows are compounds tested against Calmodulin-1 (Homo sapiens) (UniProt P0DP23) (assay: CALM1 binders on microarrays, EGTA buffer, profiling panel, biochemical, small-molecule microarray, Cy5-labelled CALM1 (AID 1111;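 further: labelled calmodulin applied in Tris saline Tween buffer holding calcium plus EGTA and DTT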)). Conditions: Cy5-CALM1 binding fluorescence, higher = more signal.
`C=CCC(OC(C)=O)[C@@H]1[C@@H](N(Cc2cc3ccccc3o2)C(=O)c2ccc(C)cc2)c2cc(OCCCO)ccc2N1C(=O)Cc1ccc2ccccc2c1` (stereo partly specified) was tested, and the composite z-score was -0.0956.
In the case of `COC(=O)[C@H](Cc1ccccc1)N1CC(/C=C/C2CC2)=C[C@@H]1[C@@H](O)Cc1ccccc1`, the composite z-score is reported as 0.48.
`C=C1C2CC3C(=C4C(CO[C@@H]4[C@H]4CCCN4S(=O)(=O)c4ccccc4[N+](=O)[O-])C4C(=O)N(C)C(=O)C34)CC2C(=O)N1C` (stereo partly specified) showed a composite z-score of -0.0741.
With `[N-]=[N+]=Nc1ccccc1C[C@]1(C(=O)NCc2ccccc2)N=C(c2ccc(OCCCO)cc2)O[C@H]1c1ccccc1` the composite z-score was 2.03.
`COc1ccccc1CN1C(=O)c2ccccc2[C@](Cc2ccccc2I)(C(=O)NC(C)C)[C@@H]1c1ccc(CO)cc1` showed a composite z-score of 0.704.
In the case of `O=C1NC(=O)C2C1C=CC(C(O)c1ccc3c(c1)OCO3)N2Nc1ccccn1` (stereo unspecified), the composite z-score is reported as 0.151.
In the case of `[N-]=[N+]=NCc1ccccc1C[C@@]1(C(N)=O)N=C(c2ccc(OCCCO)cc2)O[C@@H]1c1ccccc1CN=[N+]=[N-]`, the composite z-score is reported as 1.37.
With `COCCCNC(=O)[C@]1(Cc2ccccc2CN=[N+]=[N-])N=C(c2ccc(OCCCO)cc2)O[C@@H]1c1ccccc1` the composite z-score was 0.486.
`COCCOC(=O)N1C(=O)[C@@]2(c3cc(C#CC4(O)CCCCCC4)ccc31)[C@H](C(=O)N1CCCCCCC1)[C@H]1C(=O)O[C@H](c3ccccc3)[C@H](c3ccccc3)N1[C@@H]2c1ccc(OCCO)cc1` showed a composite z-score of 2.33.
`CN(C)CCCCNC(=O)[C@H]1C[C@H]2C(=O)N3CCC[C@H]3C(=O)N2[C@H]1c1ccc(O)cc1` was tested, and the composite z-score was -0.969.
`O=C1O[C@H](c2ccccc2)[C@H](c2ccccc2)N2[C@H]1[C@@H](C(=O)O)[C@]1(C(=O)Nc3ccccc31)[C@H]2c1ccc(O)cc1` showed a composite z-score of -0.2.
In the case of `C=CC[C@@]1(C(=O)O)N=C(c2ccc(OCCCO)cc2)O[C@@H]1c1ccccc1`, the composite z-score is reported as -0.815.
With `CN1C(=O)C2C(C1=O)C1C=C(c3ccc(CO)cc3)C2C(c2cccs2)N1Cc1cccc(OC(F)(F)F)c1` (stereo unspecified) the composite z-score was 1.1.
`COc1cc(CO)cc(I)c1O[C@H]1C=C(C(=O)NCCO)C[C@@H](N(CC2CCCCC2)C(=O)c2ccc(C(F)(F)F)cc2)[C@@H]1O` was tested, and the composite z-score was 0.0208.
`C=C(/C=C/CNS(=O)(=O)c1ccc(C)cc1)[C@H](O)[C@H]1CCCN1S(=O)(=O)c1ccccc1[N+](=O)[O-]` was tested, and the composite z-score was -0.115.
For `C=CCN1C(=O)[C@@]2(O[C@@H](CCO)[C@H]([Si](C)(C)c3ccc(OC)cc3)[C@H]2C)c2cc(N3C(=O)c4ccccc4Oc4ccccc43)ccc21`, the composite z-score was 1.4.
Work on `COCCOC(=O)N1C(=O)[C@@]2(c3cc(C#CCNC(N)=O)ccc31)[C@H](C(=O)N1CCCCCCC1)[C@H]1C(=O)O[C@H](c3ccccc3)[C@H](c3ccccc3)N1[C@@H]2c1ccc(O)cc1` yielded a composite z-score of 0.356.
`Cc1ccc(S[C@]2(C(=O)NCc3ccccc3)CC(=O)N(C(C)C)[C@@H]2c2ccc(CO)cc2I)cc1` was tested, and the composite z-score was 0.436.
Compound `CCOC(=O)C1=CC[C@@H](c2ccc([N+](=O)[O-])cc2)N(S(=O)(=O)c2ccc(C)cc2)[C@H]1c1ccccc1` has a composite z-score of 0.455.
With `COc1ccc([Si](C)(C)[C@H]2[C@H](CCn3cc([C@H](O)c4ccccc4)nn3)O[C@@]3(C(=O)N(Cc4ccc(N5CCC5=O)cc4)c4ccccc43)[C@@H]2C)cc1` the composite z-score was -0.468.
`COc1cc2c(cc1OC)CN(C(=O)[C@H]1[C@@H]3C(=O)O[C@@H](c4ccccc4)[C@@H](c4ccccc4)N3[C@@H](c3ccc(OCCO)cc3)[C@]13C(=O)Nc1ccc(C#CCCO)cc13)CC2` was tested, and the composite z-score was 1.23.
`COc1ccc(NN2C(C(O)c3ccco3)C=CC3C(=O)N(C4CCCCC4)C(=O)C32)cc1` (stereo unspecified) showed a composite z-score of 0.9.
`NC(=O)N1C(=O)C2C(C1=O)C1C=C(c3ccc(CO)cc3)C2C(C2CC2)N1Cc1sc2ccccc2c1Cl` (stereo unspecified) gave a composite z-score of 0.867.
With `CON(C)C(=O)C=C1C[C@@H](c2cccc(Cl)c2)O[C@@H](c2cccc(Cl)c2)O1` the composite z-score was 0.389.
`O=C1O[C@@H](c2ccccc2)[C@@H](c2ccccc2)N2[C@@H](c3ccccc3OCCO)[C@]3(C(=O)Nc4ccccc43)[C@@H](C(=O)NC[C@H](O)c3ccccc3)[C@H]12` showed a composite z-score of 1.08.
Compound `C=C(/C(=C/C[C@@H](OC(=O)c1ccncc1)c1ccc(OCCO)cc1)c1cc(C(=O)OC)ccc1OC)C(C)C` has a composite z-score of 0.356.
With `COCCOC(=O)N1C(=O)[C@@]2(c3cc(C#Cc4ccc(OC)cc4)ccc31)[C@H](C(=O)NC[C@H](O)c1ccccc1)[C@H]1C(=O)O[C@H](c3ccccc3)[C@H](c3ccccc3)N1[C@@H]2c1ccc(O)cc1` the composite z-score was 0.0624.
`[N-]=[N+]=NCc1ccccc1[C@H]1OC(c2ccc(OCCCO)cc2)=N[C@@]1(CCS(=O)(=O)c1ccccc1)C(N)=O` gave a composite z-score of 0.145.
Compound `COc1ccc([Si](C)(C)[C@@H]2[C@@H](CCO)O[C@]3(C(=O)N(Cc4cccc(N5C(=O)c6cccc7cccc5c67)c4)c4ccccc43)[C@H]2C)cc1` has a composite z-score of 0.831.
`CC(C)CNC(=O)[C@@H]1c2ccccc2C(=O)N(Cc2cc(F)cc(C(F)(F)F)c2)[C@H]1c1ccc(CO)cc1` showed a composite z-score of 0.0981.
In the case of `C=CCN1C(=O)[C@]2(CC=C)N=C(c3ccc(OCCCO)cc3)O[C@@H]2c2ccccc21`, the composite z-score is reported as 1.94.
`COC(=O)C1(Cc2ccccc2)C=C2C(=C(C(C)C)C(=O)C2C)CN1` (stereo unspecified) was tested, and the composite z-score was 1.09.
Compound `C=C(C(=O)CC[C@H](OC(=O)c1cccnc1)c1ccc(CO)o1)C(C)C` has a composite z-score of 0.627.
For `COc1ccc(C(O)C2C=CC3C(=O)N(c4ccccc4)C(=O)C3N2Nc2ccc(C#N)cc2)c2ccccc12` (stereo unspecified), the composite z-score was 2.63.
Compound `NC(=O)NCC#Cc1ccc2c(c1)[C@]1(C(=O)N2)[C@H](C(=O)Nc2nc3ccccc3s2)[C@H]2C(=O)O[C@H](c3ccccc3)[C@H](c3ccccc3)N2[C@@H]1c1ccc(O)cc1` has a composite z-score of 1.29.
Work on `COc1ccc(C#Cc2ccc3c(c2)[C@]2(C(=O)N3)[C@H](C(=O)N3CCc4cc(OC)c(OC)cc4C3)[C@H]3C(=O)O[C@H](c4ccccc4)[C@H](c4ccccc4)N3[C@@H]2c2ccc(O)cc2)cc1` yielded a composite z-score of 1.22.
